Several values for one entry are separate records, joined by “and”; a condition that tells them apart may be missing. Identical values can stand only once. More than one record can exist for a structure, and the calls need not agree. Activity calls are given as the source filed them. The calls were made as follows: active = hit-call score of the fitted dose curve at least 0.9, where 1 is the maximum; inactive = score below 0.9.
Key:
[1] = ATG_GLI_CIS: Attagene CIS-FACTORIAL HepG2 Assay for human Zinc Finger Protein GLI1 (AID 2282945); details: HepG2, Attagene cis-factorial reporter mRNA, GLI element; actives raise or lower the signal
Method in brief: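 HepG2 cells transiently transfected with cis-promoter multiplexed reporter units report endogenous transcription factor activity. After 24 h chemical exposure, reporter mRNA was quantified by RT-PCR, 6-FAM labelling, HpaI digestion and capillary electrophoresis, with bidirectional fitting against DMSO.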

[2] = target: Bile acid receptor (Homo sapiens) (UniProt Q96RI1); experiment: ATG_IR1_CIS: Attagene CIS-FACTORIAL HepG2 Assay for human Nuclear Receptor Subfamily 1 Group H Member 4 (NR1H4), IR1 submotif (AID 2282946); details: IR1 reporter transcription, actives raise or lower the signal
Method in brief: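 Transient MRTU transfection, HepG2; 24 h dosing; RNA → RT-PCR → 6-FAM primer extension → HpaI digest → capillary electrophoresis fluorescence. Gain/loss of signal fitted relative to DMSO.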

[3] = ATG_GRE_CIS: Attagene CIS-FACTORIAL HepG2 Assay for human Glucocorticoid Response Elements (GRE) (AID 2282947); details: HepG2 GRE cis-reporter, Attagene multiplex mRNA; actives raise or lower the signal
Method in brief: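 Following 24 h chemical exposure of transiently transfected HepG2 cells, total RNA was reverse-transcribed and reporter cDNA amplified, fluorescently labelled and sized by capillary electrophoresis. Signal gain or loss was fitted relative to DMSO vehicle.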

[4] = ATG_ISRE_CIS: Attagene CIS-FACTORIAL HepG2 Assay for human Interferon Regulatory Factor 1 (IRF1) binding to an Interferon-Stimulated Response Element (ISRE) (AID 2282948); details: HepG2 ISRE cis-reporter (Attagene), mRNA transcription readout; actives raise or lower the signal
Method in brief: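 Cell-based cis-reporter assay; HepG2; 24 h exposure; reporter mRNA by RT-PCR plus capillary electrophoresis fluorescence; activity in either direction scored relative to DMSO.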

[5] = ATG_M_32_CIS: Attagene CIS-FACTORIAL HepG2 Assay for M32 Transcription Factor (Internal Marker) (AID 2282949); details: HepG2 Attagene cis-factorial M32 reporter, mRNA; actives raise or lower the signal;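 also: background control marker of the multiplexed CIS panel rather than a real target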
Method in brief: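 HepG2 cells transiently transfected with multiplexed cis-regulated reporter units, dosed 24 h. Reporter mRNA quantified by RT-PCR, 6-FAM labelling, HpaI digestion and capillary electrophoresis; bidirectional fit vs DMSO.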

[6] = target: Hypoxia-inducible factor 1-alpha (Homo sapiens) (UniProt Q16665); experiment: ATG_HIF1a_CIS: Attagene CIS-FACTORIAL HepG2 Assay for human Hypoxia Inducible Factor 1 (HIF1A) (AID 2282951); details: HepG2 Attagene cis-factorial HIF1a reporter transcription; actives raise or lower the signal
Method in brief: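 Activity is fitted in both directions relative to DMSO. Reporter transcripts are read by RT-PCR, fluorescent primer extension and capillary electrophoresis after 24 h chemical treatment. The cells are HepG2 carrying transiently transfected cis-element-driven reporter units responding to endogenous factors.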

[7] = target: Heat shock factor protein 1 (Homo sapiens) (UniProt Q00613); experiment: ATG_HSE_CIS: Attagene CIS-FACTORIAL HepG2 Assay for human Heat Shock Transcription Factor 1 (HSE) (AID 2282953); details: HepG2 HSE cis-reporter, Attagene RNA transcription; actives raise or lower the signal
Method in brief: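 Liver-derived HepG2 cells carry transiently introduced multiple reporter units governed by cis promoters. Reporter RNA measured 24 h post-dose through reverse transcription, PCR amplification, fluorescent labelling and capillary electrophoresis, normalised to DMSO.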

[8] = ATG_MRE_CIS: Attagene CIS-FACTORIAL HepG2 Assay for human Metal Responsive Element (MRE) (AID 2282954); details: HepG2 MRE cis-reporter transcription, Attagene multiplex; actives raise or lower the signal
Method in brief: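 Step one: transfect HepG2 with cis-regulated reporter units. Step two: dose 24 h. Step three: isolate RNA, RT-PCR, 6-FAM label, HpaI digest, capillary electrophoresis. Fit bidirectionally to DMSO.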

[9] = target: Paired box protein Pax-6 (Homo sapiens) (UniProt P26367); experiment: ATG_Pax6_CIS: Attagene CIS-FACTORIAL HepG2 Assay for human Paired Box 6 (PAX6) (AID 2282956); details: HepG2 CIS-FACTORIAL PAX6 reporter transcription, RNA readout; actives raise or lower the signal
Method in brief: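 Multiplexed cis-reporter HepG2 system; 24 h treatment; reporter mRNA read by RT-PCR/CE fluorescence; bidirectional fit vs DMSO.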

[10] = ATG_PXRE_CIS: Attagene CIS-FACTORIAL HepG2 Assay for human Pregnane X Receptor Element (PXRE) (AID 2282957); details: HepG2 Attagene CIS-FACTORIAL PXRE reporter, mRNA; actives raise or lower the signal
Method in brief: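 Transiently transfected HepG2 cells were dosed and incubated for 24 h. RNA was then isolated, DNase-treated, reverse-transcribed and reporter sequences amplified. Labeled, HpaI-digested fragments were quantified by capillary electrophoresis against DMSO.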

[11] = ATG_PPRE_CIS: Attagene CIS-FACTORIAL HepG2 Assay for human Peroxisome Proliferator-activated Response Element (PPRE) (AID 2282958); details: HepG2 PPRE cis-element reporter, Attagene transcription factor profiling; actives raise or lower the signal
Method in brief: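 Endogenous PPRE-driven transcription is measured in HepG2 cells carrying transfected multi-reporter constructs. Reporter transcripts are quantified by RT-PCR, HpaI digestion and capillary electrophoresis 24 h after dosing. DMSO baseline, bidirectional fit.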

[12] = ATG_Sox_CIS: Attagene CIS-FACTORIAL HepG2 Assay for human SRY-box transcription factor (SOX) (AID 2282960); details: HepG2 Attagene cis-factorial SOX reporter, mRNA; actives raise or lower the signal
Method in brief: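 Reporter transcripts, measured by RT-PCR and capillary electrophoresis of labelled fragments, report endogenous SOX transcription factor activity. Transiently transfected human HepG2 cells receive chemical for 24 h; changes in either direction are fitted relative to DMSO.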

[13] = target: Transcription factor Sp1 (Homo sapiens) (UniProt P08047); experiment: ATG_Sp1_CIS: Attagene CIS-FACTORIAL HepG2 Assay for human Specificity Protein 1 (Sp1) (AID 2282961); details: HepG2 Sp1 cis-reporter transcription, actives raise or lower the signal
Method in brief: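 Read-out is reporter transcript level, measured by RT-PCR and fluorescent capillary electrophoresis after 24 h chemical treatment. System: transiently transfected HepG2 cells reporting endogenous transcription factor activity; gain or loss fitted against DMSO baseline.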

[14] = ATG_SREBP_CIS: Attagene CIS-FACTORIAL HepG2 Assay for human Sterol Regulatory Element Binding (SREBP) (AID 2282962); details: HepG2 Attagene cis-factorial SREBP reporter, mRNA; actives raise or lower the signal
Method in brief: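 mRNA induction of transfected cis-promoter reporters in HepG2 cells, 24 h post-dose. Detection: RT-PCR with 6-FAM-labelled products, HpaI digest, capillary electrophoresis. DMSO served as negative control and baseline.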

[15] = target: Signal transducer and activator of transcription 3 (Homo sapiens) (UniProt P40763); experiment: ATG_STAT3_CIS: Attagene CIS-FACTORIAL HepG2 Assay for human Signal Transducer and Activator of Transcription 3 (STAT3) (AID 2282963); details: HepG2, Attagene cis-factorial STAT3 reporter transcription; actives raise or lower the signal
Method in brief: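 Transcript-level reporter assay. HepG2 transient MRTU transfection, 24 h exposure, fluorescence detection after RT-PCR and CE; DMSO baseline.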

[16] = ATG_TA_CIS: Attagene CIS-FACTORIAL HepG2 Assay for human TA Basal Promoter (AID 2282964); details: HepG2 Attagene CIS-factorial TA basal promoter reporter; actives raise or lower the signal
Method in brief: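 Background internal-marker endpoint from a 52-component HepG2 cis-reporter panel. Cells treated 24 h; reporter transcripts quantified via RT-PCR and CE fluorescence against DMSO baseline.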

[17] = target: Hepatocyte nuclear factor 6 (Homo sapiens) (UniProt Q9UBC0); experiment: ATG_HNF6_CIS: Attagene CIS-FACTORIAL HepG2 Assay for human Hepatocyte Nuclear Factor 6 (HNF6) (AID 2282952); details: HepG2 Attagene cis-factorial HNF6 reporter transcription; actives raise or lower the signal
Method in brief: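 Reporter mRNA induction or loss in HepG2 after 24 h exposure; transient cis-MRTU transfection; fragments quantified by capillary electrophoresis; bidirectional analysis, DMSO as negative control.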

[18] = ATG_M_06_CIS: Attagene CIS-FACTORIAL HepG2 Assay for M06 Transcription Factor (Internal Marker) (AID 2282950); details: HepG2 Attagene CIS-FACTORIAL M06 internal marker reporter; actives raise or lower the signal
Method in brief: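 Cells (HepG2, transiently carrying cis-driven reporter units) receive chemical for 24 h before RNA isolation. Reporter cDNA is PCR-amplified, FAM-labelled by primer extension, HpaI-digested and sized on a capillary analyser.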

[19] = ATG_RORE_CIS: Attagene CIS-FACTORIAL HepG2 Assay for human RAR-related Orphan Receptor Element (RORE) (AID 2282959); details: HepG2 Attagene cis-factorial RORE reporter, mRNA; actives raise or lower the signal
Method in brief: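 RORE reporter transcripts reflecting endogenous factor activity were read after 24 h compound exposure of transfected HepG2 cells, using reverse transcription, PCR, fluorescent labelling and capillary electrophoresis sizing. Gain or loss fitted against DMSO.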

[20] = ATG_PBREM_CIS: Attagene CIS-FACTORIAL HepG2 Assay for human Phenobarbital-responsive Enhancer Module (PBREM) (AID 2282955); details: HepG2 PBREM cis-reporter, Attagene multiplexed transcription; actives raise or lower the signal
Method in brief: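 Endogenous transcription factor activity was read from reporter transcripts in transiently transfected human HepG2 liver cells after 24 h dosing. RT-PCR products were fluorescently labelled, HpaI-cut and sized by capillary electrophoresis; activity fitted bidirectionally against DMSO baseline.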

Measured: AC50

Chain of Signal transducer and activator of transcription 3 (Homo sapiens) (P40763 whole entry, looked up): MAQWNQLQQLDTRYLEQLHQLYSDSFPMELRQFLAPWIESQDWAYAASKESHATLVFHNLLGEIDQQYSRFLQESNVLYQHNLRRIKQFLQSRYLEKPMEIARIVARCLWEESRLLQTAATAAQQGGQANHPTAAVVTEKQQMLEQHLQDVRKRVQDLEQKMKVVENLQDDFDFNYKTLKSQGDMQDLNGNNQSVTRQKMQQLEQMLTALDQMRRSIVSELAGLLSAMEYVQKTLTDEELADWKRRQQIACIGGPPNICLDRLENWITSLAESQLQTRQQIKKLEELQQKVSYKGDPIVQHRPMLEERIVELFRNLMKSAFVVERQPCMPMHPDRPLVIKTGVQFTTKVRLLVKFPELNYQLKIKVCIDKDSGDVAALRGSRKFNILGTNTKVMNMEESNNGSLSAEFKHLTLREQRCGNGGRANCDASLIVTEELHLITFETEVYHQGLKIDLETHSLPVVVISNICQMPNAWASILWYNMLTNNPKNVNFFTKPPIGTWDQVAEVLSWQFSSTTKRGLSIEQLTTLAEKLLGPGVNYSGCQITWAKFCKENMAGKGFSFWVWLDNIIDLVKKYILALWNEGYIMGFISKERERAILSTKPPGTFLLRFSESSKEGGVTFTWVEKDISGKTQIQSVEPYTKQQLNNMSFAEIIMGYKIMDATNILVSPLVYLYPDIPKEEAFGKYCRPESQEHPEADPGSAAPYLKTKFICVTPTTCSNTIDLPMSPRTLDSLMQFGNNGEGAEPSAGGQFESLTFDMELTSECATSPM
Chain of Bile acid receptor (Homo sapiens) (Q96RI1 whole entry, looked up): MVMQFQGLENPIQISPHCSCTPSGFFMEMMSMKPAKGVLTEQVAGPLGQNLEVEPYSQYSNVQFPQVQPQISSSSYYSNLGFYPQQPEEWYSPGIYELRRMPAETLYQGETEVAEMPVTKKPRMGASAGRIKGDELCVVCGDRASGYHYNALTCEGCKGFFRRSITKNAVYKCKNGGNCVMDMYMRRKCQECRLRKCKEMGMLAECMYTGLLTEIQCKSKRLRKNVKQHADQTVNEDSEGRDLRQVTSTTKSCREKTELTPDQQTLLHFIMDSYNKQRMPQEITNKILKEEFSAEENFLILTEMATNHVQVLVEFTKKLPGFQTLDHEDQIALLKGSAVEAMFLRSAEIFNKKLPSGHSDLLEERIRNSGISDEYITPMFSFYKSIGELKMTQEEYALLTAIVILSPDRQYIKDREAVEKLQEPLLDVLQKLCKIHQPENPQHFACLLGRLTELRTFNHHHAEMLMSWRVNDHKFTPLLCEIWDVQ
Chain of Hypoxia-inducible factor 1-alpha (Homo sapiens) (Q16665 whole entry, looked up): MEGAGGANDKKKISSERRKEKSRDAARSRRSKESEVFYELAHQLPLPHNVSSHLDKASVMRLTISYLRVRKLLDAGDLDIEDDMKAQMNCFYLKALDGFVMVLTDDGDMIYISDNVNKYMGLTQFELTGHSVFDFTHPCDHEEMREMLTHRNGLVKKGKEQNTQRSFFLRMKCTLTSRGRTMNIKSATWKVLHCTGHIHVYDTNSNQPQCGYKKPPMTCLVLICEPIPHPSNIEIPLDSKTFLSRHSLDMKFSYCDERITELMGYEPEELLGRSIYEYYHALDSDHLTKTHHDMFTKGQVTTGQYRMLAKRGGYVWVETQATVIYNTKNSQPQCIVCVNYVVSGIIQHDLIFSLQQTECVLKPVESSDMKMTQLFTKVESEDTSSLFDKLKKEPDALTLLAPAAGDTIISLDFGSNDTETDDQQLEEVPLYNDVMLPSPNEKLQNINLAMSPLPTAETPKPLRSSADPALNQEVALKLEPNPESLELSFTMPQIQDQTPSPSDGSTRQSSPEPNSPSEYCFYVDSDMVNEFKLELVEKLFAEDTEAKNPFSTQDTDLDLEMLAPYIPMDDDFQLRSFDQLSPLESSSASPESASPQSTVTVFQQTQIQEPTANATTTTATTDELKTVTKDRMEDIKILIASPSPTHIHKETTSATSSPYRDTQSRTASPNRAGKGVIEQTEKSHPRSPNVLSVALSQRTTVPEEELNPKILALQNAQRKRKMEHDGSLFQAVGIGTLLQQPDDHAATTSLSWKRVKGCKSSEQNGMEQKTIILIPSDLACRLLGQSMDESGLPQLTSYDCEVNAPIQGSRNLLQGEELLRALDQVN
Chain of Hepatocyte nuclear factor 6 (Homo sapiens) (Q9UBC0 whole entry, looked up, the tested form may be a part): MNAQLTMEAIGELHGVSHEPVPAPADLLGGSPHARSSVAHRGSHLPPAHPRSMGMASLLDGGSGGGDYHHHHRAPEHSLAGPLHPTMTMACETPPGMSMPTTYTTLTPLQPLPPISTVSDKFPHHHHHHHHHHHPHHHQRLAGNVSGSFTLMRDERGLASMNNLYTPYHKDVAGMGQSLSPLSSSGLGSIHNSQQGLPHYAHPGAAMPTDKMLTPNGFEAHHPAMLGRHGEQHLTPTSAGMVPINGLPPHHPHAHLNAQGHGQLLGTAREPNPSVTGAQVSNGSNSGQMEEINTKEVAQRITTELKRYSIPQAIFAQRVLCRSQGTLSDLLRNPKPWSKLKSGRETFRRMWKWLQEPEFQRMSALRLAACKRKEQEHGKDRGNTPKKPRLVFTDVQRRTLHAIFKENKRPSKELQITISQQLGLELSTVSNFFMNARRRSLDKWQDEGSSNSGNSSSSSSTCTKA
Chain of Paired box protein Pax-6 (Homo sapiens) (P26367 whole entry, looked up): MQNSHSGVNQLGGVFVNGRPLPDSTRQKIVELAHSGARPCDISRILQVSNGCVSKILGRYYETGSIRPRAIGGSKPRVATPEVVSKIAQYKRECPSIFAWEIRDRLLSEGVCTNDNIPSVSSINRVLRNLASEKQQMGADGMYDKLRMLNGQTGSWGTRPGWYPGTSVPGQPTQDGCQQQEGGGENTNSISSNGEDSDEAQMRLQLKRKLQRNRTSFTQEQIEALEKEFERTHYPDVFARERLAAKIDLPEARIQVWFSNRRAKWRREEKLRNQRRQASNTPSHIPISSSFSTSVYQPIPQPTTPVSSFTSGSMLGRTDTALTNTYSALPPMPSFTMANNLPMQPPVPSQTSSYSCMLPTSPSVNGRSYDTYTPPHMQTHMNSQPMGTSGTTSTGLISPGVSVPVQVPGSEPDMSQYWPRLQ
Chain of Heat shock factor protein 1 (Homo sapiens) (Q00613 whole entry, looked up): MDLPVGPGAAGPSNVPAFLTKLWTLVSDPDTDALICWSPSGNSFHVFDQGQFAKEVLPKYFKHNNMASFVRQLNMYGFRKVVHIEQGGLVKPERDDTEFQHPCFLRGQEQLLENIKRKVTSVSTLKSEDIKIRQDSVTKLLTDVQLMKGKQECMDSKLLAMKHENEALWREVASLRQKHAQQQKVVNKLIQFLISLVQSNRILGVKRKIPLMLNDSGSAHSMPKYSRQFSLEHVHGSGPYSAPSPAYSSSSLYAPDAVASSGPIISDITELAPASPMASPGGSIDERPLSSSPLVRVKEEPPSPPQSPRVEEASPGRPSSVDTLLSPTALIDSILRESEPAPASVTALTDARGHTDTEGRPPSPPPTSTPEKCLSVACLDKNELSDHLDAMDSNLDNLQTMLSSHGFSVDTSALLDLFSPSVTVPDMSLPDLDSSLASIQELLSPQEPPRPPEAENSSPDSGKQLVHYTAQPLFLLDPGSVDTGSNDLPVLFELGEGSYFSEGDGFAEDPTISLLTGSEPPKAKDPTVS
Chain of Transcription factor Sp1 (Homo sapiens) (P08047 whole entry, looked up): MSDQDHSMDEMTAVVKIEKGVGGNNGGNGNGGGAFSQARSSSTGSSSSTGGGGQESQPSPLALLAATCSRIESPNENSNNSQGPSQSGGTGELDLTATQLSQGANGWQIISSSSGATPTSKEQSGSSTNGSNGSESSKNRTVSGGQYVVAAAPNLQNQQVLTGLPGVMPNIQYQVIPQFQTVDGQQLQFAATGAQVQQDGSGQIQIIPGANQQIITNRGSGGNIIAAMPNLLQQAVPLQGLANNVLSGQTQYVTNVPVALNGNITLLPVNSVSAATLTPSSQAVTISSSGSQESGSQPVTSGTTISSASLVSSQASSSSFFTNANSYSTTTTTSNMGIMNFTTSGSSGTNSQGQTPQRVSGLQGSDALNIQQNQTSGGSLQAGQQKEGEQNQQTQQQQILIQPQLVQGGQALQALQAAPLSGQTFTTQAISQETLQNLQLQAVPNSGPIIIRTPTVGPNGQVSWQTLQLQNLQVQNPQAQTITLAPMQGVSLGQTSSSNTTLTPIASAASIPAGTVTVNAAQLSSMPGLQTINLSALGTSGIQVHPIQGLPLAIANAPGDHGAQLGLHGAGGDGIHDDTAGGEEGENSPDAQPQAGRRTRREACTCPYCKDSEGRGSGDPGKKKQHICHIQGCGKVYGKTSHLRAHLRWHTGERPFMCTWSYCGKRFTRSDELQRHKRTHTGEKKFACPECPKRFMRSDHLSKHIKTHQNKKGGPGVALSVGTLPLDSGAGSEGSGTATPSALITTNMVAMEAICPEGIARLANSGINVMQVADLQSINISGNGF

OCCOc1ccccc1
not listed: [17] | [18] | [19] | [20]
inactive: all other assays above

O=[N+]([O-])/N=C1\NCCN1Cc1ccc(Cl)nc1
active: [10] 30.6 µM
not listed: [11] | [14] | [18] | [19] | [20]
inactive: all other assays above

O=[N+]([O-])c1c(Cl)c(Cl)c(Cl)c(Cl)c1Cl
active: [6] 37.6 µM | [7] 80.8 µM | [8] 50 µM | [9] 50 µM | [11] 2.32 µM
not listed: [2] | [14] | [19] | [20]
inactive: all other assays above

O=C(NC(=O)c1c(F)cccc1F)Nc1ccc(OC(F)(F)C(F)OC(F)(F)F)c(Cl)c1 (stereo not given)
active: [11] 20.9 µM
not listed: [2] | [17] | [18] | [19] | [20]
inactive: all other assays above

CCOCN(C(=O)CCl)c1c(C)cccc1CC
active: [10] 0.468 µM
not listed: [2] | [11] | [14] | [17] | [18] | [19] | [20]
inactive: all other assays above

Cc1[nH]c(=O)n(C(C)(C)C)c(=O)c1Cl
active: [8] 50 µM | [13] 50 µM
not listed: [3] | [11] | [17] | [18] | [19] | [20]
inactive: all other assays above

CC[C@H](C)[C@H]1O[C@]2(C=C[C@@H]1C)C[C@@H]1C[C@@H](C/C=C(\C)[C@@H](O[C@H]3C[C@H](OC)[C@@H](O[C@H]4C[C@H](OC)[C@@H](O)[C@H](C)O4)[C@H](C)O3)[C@@H](C)/C=C/C=C3\CO[C@@H]4[C@H](O)C(C)=C[C@@H](C(=O)O1)[C@]34O)O2 (tested in a mixture with another compound)
active: [10] 1.75 µM
not listed: [2] | [11] | [17] | [18] | [19] | [20]
inactive: all other assays above

O=S(=O)(O)C(F)(F)C(F)(F)C(F)(F)C(F)(F)C(F)(F)C(F)(F)C(F)(F)C(F)(F)F
active: [5] 53.6 µM | [6] 84 µM | [7] 182 µM and 54.8 µM | [12] 52.8 µM | [13] 26.5 µM and 53.3 µM | [16] 55.9 µM
inactive: [1] | [4] | [5] | [18] | [6] | [7] | [8] | [9] | [12] | [13] | [15] | [16]

N#CN
not listed: [2] | [14] | [17] | [18] | [20]
inactive: all other assays above

CNC(=O)CSP(=S)(OC)OC
not listed: [2] | [3] | [14] | [17] | [18] | [19]
inactive: all other assays above

COP(=S)(OC)Oc1ccc(SC)c(C)c1
active: [10] 10.8 µM
not listed: [2] | [14] | [17] | [18] | [19] | [20]
inactive: all other assays above

O=C(O)C(F)(F)C(F)(F)C(F)(F)C(F)(F)C(F)(F)C(F)(F)C(F)(F)F
inactive: [1] | [4] | [5] | [6] | [8] | [9] | [10] | [12] | [13] | [15] | [16]
active: [10] 34.1 µM and 41 µM and 41.5 µM

COC(=O)c1ccccc1S(=O)(=O)NC(=O)Nc1nc(C)nc(OC)n1
not listed: [3] | [11] | [14] | [18] | [19] | [20]
inactive: all other assays above

CC1(C)C(C=C(Cl)Cl)C1C(=O)OC(C#N)c1ccc(F)c(Oc2ccccc2)c1 (stereo not given)
active: [10] 2.93 µM | [11] 8.12 µM
not listed: [2] | [17] | [18] | [19] | [20]
inactive: all other assays above

From PubChem BioAssay (EPA / NIEHS)
